Compounds with a hit are over-represented: about 19% of the library has one in this group of screens.
DT40 TDP1 CPT – growth inhibition of DT40 Tdp1-/-;hTDP1 cells with camptothecin (screen for TDP1 inhibitors); chicken DT40 Tdp1-/-;hTDP1 cells + 20 nM CPT, ATP luminescence, 48 h; Potency, µM (series often up to 46.2 µM), for the others: at the highest dose activity change, negative = growth inhibition, hits mostly inhibitors; 12% of 420,000 active; further: potency means the concentration at half of the fitted maximal effect; nearly all actives have a fitted effect of over 55% in size
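Chicken DT40 Tdp1-/- cells complemented with human TDP1, 400 cells/well, exposed to compounds plus 20 nM camptothecin for at least 48 h at 37 C; viability read as ATP content by CellTiter-Glo luminescence.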
IL-1B inflam inh – inflammasome signaling inhibition, IL-1 beta readout | THP-1 LPS/ATP IL-1B secretion, AlphaLISA, 16 h; hits give low values | activity change, % at 57.5 µM | 4.7% of 360,000 active; in the data active means activity change below about -50%; inconclusive means mostly about -30% to -49%
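Secreted IL-1B measured by AlphaLISA bead assay after 16 h compound exposure of THP-1 cells; compounds (final up to 57.5 uM) added 1 h before LPS (250 ng/mL) and ATP (1.25 mM) stimulation; lower signal means less secretion.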
HT1080 IDH1KD tx – toxicity to HT-1080 IDH1 knockdown cells (counter line); 2% of 360,000 active; HT-1080 IDH1 knockdown viability, ATP luminescence, 48 h; Potency, µM (top dose mostly 46.1 µM), for inactives: top-dose activity, negative = toxicity, most hits filed as cytotoxic; AID 686971;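 further: potency means the concentration at half of the fitted maximal effect; 0% = DMSO wells and -100% = cell-free medium wells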
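Cytotoxicity counter-line: IDH1KD HT-1080, 48 h, CellTiter-Glo. Curves classed by r2, magnitude and activity.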
HT1080-NT tox – kills 2HG-producing HT-1080-NT fibrosarcoma cells. 1.6% of 360,000 active. HT-1080-NT fibrosarcoma viability, CellTiter-Glo ATP luminescence, 48 h. Potency, µM (titrated, usually from 46.1 µM), for inactives: at the highest dose activity, negative = less viability, usual class: cytotoxic. AID 686970;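 further: NT is the 2HG producing partner of a matched IDH1 knockdown line; potency means the concentration at half of the fitted maximal effect; 0% = DMSO-treated cells and -100% = media-only wells without cells; nearly all actives have a fitted effect of over 55% in size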
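HT-1080-NT; 750 cells/well; 5% FBS RPMI; 48 h compound, 37 degrees C; CellTiter-Glo luminescence; curve fitting and curve-class assignment.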
TDP1 cell noCPT – qHTS for Inhibitors of human tyrosyl-DNA phosphodiesterase 1 (TDP1): qHTS in cells in absence of CPT. 15% of 420,000 active. DT40 Tdp1-/- hTDP1 cells, no CPT, ATP luminescence, 48 h. Potency, µM (highest dose often 46.2 µM), without a hit: at the top dose activity change, negative = growth inhibition, usual class: inhibitors; further: potency means the concentration at half of the fitted maximal effect; nearly all actives have a fitted effect of over 55% in size
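Readout: luminescence from CellTiter-Glo after 30 min in the dark at RT. Cells: DT40 Tdp1-/- with stable hTDP1, 400/well. Exposure: compounds alone, ≥48 hr, 37 °C.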
* marks the source's active call; other numbers are inactive results; ? = inconclusive; / = not tested or not shown; [ ] = another dose, or the depositor's remark. Unless noted, the call rests on the fitted dose curve; in most records, active means well fitted curve in the direction sought with a large enough effect; inconclusive means small, poorly fitted or top-dose-only effect, or another doubt; inactive means no such curve, though single readings can be large; an effect the other way counts as inactive or inconclusive. Unless noted, on the % scale 0 is the no-effect control and ±100 the full control effect.

SMILES	DT40 TDP1 CPT	IL-1B inflam inh	HT1080 IDH1KD tx	HT1080-NT tox	TDP1 cell noCPT
O=C(c1cc([N+](=O)[O-])ccc1N1CCOCC1)N1CCN(S(=O)(=O)c2cc(Cl)ccc2Cl)CC1	?	-1	-1%	1%	?
CCn1ccc2cc(S(=O)(=O)N3CCC(C(=O)NCc4ccc(OC(C)C)cc4)CC3)ccc21	?	/	/	/	-28%
O=C(COc1ccccc1)Nc1ccc(-c2nnc(-c3ccco3)o2)cc1	0%	29	12µM*	9.2µM*	-7%
S=C(NCCc1ccccc1)Nc1ccccc1N1CCOCC1	?	-8	-2%	-15%	?
COc1ccc(C=NNC(=S)NN=Cc2ccc(OC)c(OC)c2)cc1OC	7.3µM*	-17	-17%	-20%	12µM*
CCc1ccccc1NC(=O)N1CCc2ccccc21	23µM*	-4	9%	-4%	?
CCCc1c(-c2ccccc2Br)ncn1Cc1ccccc1OC	2.3µM*	1	?	?	2.3µM*
Cc1nn(C)c2c1c(-c1ccccc1)cc(=O)n2Cc1ccccc1C#N	23µM*	/	/	/	?
COc1ccc2c(c1)CCc1c(C(=O)Nc3c(C)nn(Cc4ccccc4)c3C)noc1-2	9.2µM*	?	-3%	5%	9.2µM*
CC1CCCCC1NC(=O)CN1C(=O)CSc2cc(S(=O)(=O)N3CCCCCC3)ccc21 (stereo not drawn)	?	-25	-6%	-2%	21µM*
Cc1nc2ccccc2n1CC(=O)NC1CCCCCC1	12µM*	0	?	?	13µM*
COc1ccc(OC)c(C2Nc3nc4ccccc4n3C(C)=C2C(=O)Nc2ccc(C)cc2C)c1 (stereo not drawn)	-28%	10	?	-7%	-26%
COCCNC(=O)c1c(N)n(/N=C/c2cccs2)c2nc3ccccc3nc12	?	-3	-13%	-8%	16µM*
CC(C)/C=C/C(=O)N1CCC(N2CCC(C(=O)NCC3CCCO3)CC2)CC1 (stereo not drawn)	3%	?	-1%	0%	-10%
C=C(CO)C1Cc2cc(C(C)=O)ccc2O1 (stereo not drawn)	-9%	18	0%	1%	-12%
Cc1ccc(-c2csc3nc(SCC(=O)N(C)C)n(Cc4ccccc4)c(=O)c23)cc1	12µM*	-22	-29%	-22%	13µM*
CCC(=O)n1nc(-c2cccnc2)nc1NCc1ccccc1	-6%	4	4.6µM*	-35%	-24%
O=c1c2ccccc2nc2c3ccccc3c(NCc3cccnc3)nn12	6%	-4	4%	-12%	6%
CC(Oc1ccccc1)c1ccnc(N)n1 (stereo not drawn)	0%	-7	1%	6%	-1%
CCc1ccc(NC(=O)CSC2=Nc3ccccc3C3=NC(CC(=O)NCc4ccc5c(c4)OCO5)C(=O)N23)cc1 (stereo not drawn)	?	/	/	/	23µM*
Cc1cc(NC(=O)CS(=O)(=O)c2cn(Cc3cccc(Cl)c3)c3ccccc23)no1	26µM*	-25	?	?	21µM*
COc1cc(C(=O)OCC(=O)Nc2ccc(SC(F)F)cc2)cc(OC)c1OC	?	-4	1%	-7%	?
Cc1cc(C=O)c(C)n1-c1ccc(N2CCCCC2)c([N+](=O)[O-])c1	8.2µM*	?	-22%	-21%	21µM*
O=c1cc(-c2ccccc2)nc2cc(-c3ccc(F)cc3)[nH]n12	7.3µM*	5	?	?	6.5µM*
CN(C)C(=O)c1cccc(-c2cnc3c(NC=O)cc(-c4ccccc4Cl)cn23)c1	2.6µM*	-53*	?	-12%	5.2µM*
CCn1cc(CN2CCCC(C(=O)c3ccc(-c4ccccc4)c(F)c3)C2)cn1 (stereo not drawn)	18µM*	-81*	21µM*	?	23µM*
CCC1(c2ccccc2)NC(=O)N(Cc2cccc([N+](=O)[O-])c2)C1=O (stereo not drawn)	?	13	-4%	-6%	-12%
O=C(CCS(=O)(=O)c1ccc(F)cc1)Nc1nnc(-c2ccc(F)cc2)o1	13µM*	?	1%	-7%	16µM*
COc1cc(C(=O)NNC(=O)c2cc(S(=O)(=O)N(C)C)ccc2N2CCCC2)cc(OC)c1OC	-17%	?	-2%	-5%[9.24 µM]	19%

Source: PubChem
